Usually AC50 stands for the midpoint of the concentration-response curve, whichever way the signal moves.

Molecules are shown by their SMILES. Inconclusive results are not listed. The source made the active and inactive calls. The calls were made as follows, unless noted: active = hit-call score of the fitted dose curve at least 0.9, where 1 is the maximum; inactive = score below 0.9.

Test [1] concerns the target Paired box protein Pax-6 (Homo sapiens) (UniProt P26367). Nature of the test: ATG_Pax6_CIS: Attagene CIS-FACTORIAL HepG2 Assay for human Paired Box 6 (PAX6) (AID 2282956). The note with it: HepG2 CIS-FACTORIAL PAX6 reporter transcription, RNA readout; actives raise or lower the signal. The essentials:
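DMSO-referenced bidirectional fits of reporter mRNA fluorescence; HepG2 with transient cis-promoter MRTUs, 24 h post-dose, RT-PCR plus capillary electrophoresis detection.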

Test [2] in a line: ATG_PXRE_CIS: Attagene CIS-FACTORIAL HepG2 Assay for human Pregnane X Receptor Element (PXRE) (AID 2282957). As to conditions: HepG2 Attagene CIS-FACTORIAL PXRE reporter, mRNA; actives raise or lower the signal. Summed up: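 Fluorescent capillary electrophoresis of amplified reporter cDNA gave the signal, collected 24 h after dosing HepG2 cells that held transfected cis-element reporter constructs.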

Test [3] in a line: ATG_PPRE_CIS: Attagene CIS-FACTORIAL HepG2 Assay for human Peroxisome Proliferator-activated Response Element (PPRE) (AID 2282958). As to conditions: HepG2 PPRE cis-element reporter, Attagene transcription factor profiling; actives raise or lower the signal. Summed up: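 After human HepG2 hepatoma cells were transiently transfected with cis-promoter reporter constructs, they were exposed to test chemicals for 24 hours. Reporter RNA was then reverse-transcribed, PCR-amplified, FAM-labeled, HpaI-digested and quantified by capillary electrophoresis.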

Test [4] can be described thus: ATG_RORE_CIS: Attagene CIS-FACTORIAL HepG2 Assay for human RAR-related Orphan Receptor Element (RORE) (AID 2282959). As to conditions: HepG2 Attagene cis-factorial RORE reporter, mRNA; actives raise or lower the signal. The essentials: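 Measured here: transcript induction of a cis-regulated reporter in HepG2 cells transiently transfected via FuGene 6. After 24 h, RNA was processed by RT-PCR and fluorescent capillary electrophoresis; DMSO defined baseline activity.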

A short description of test [5]: ATG_Sox_CIS: Attagene CIS-FACTORIAL HepG2 Assay for human SRY-box transcription factor (SOX) (AID 2282960). As to conditions: HepG2 Attagene cis-factorial SOX reporter, mRNA; actives raise or lower the signal. Summed up:
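Using transiently transfected HepG2 cells, reporter transcription driven by cis elements was assessed 24 h after dosing. Signal was fluorescence of capillary-separated RT-PCR products, with DMSO defining baseline activity.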

In test [6] the target is Transcription factor Sp1 (Homo sapiens) (UniProt P08047). Kind of test: ATG_Sp1_CIS: Attagene CIS-FACTORIAL HepG2 Assay for human Specificity Protein 1 (Sp1) (AID 2282961). As to conditions: HepG2 Sp1 cis-reporter transcription, actives raise or lower the signal. The essentials: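 After transient transfection of HepG2 cells with cis-promoter reporter units and 24 h chemical treatment, reporter transcripts were quantified by RT-PCR and capillary electrophoresis fluorescence. Gain- and loss-of-signal fitted against DMSO.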
Transcription factor Sp1 (Homo sapiens), sequence (P08047 whole entry, looked up): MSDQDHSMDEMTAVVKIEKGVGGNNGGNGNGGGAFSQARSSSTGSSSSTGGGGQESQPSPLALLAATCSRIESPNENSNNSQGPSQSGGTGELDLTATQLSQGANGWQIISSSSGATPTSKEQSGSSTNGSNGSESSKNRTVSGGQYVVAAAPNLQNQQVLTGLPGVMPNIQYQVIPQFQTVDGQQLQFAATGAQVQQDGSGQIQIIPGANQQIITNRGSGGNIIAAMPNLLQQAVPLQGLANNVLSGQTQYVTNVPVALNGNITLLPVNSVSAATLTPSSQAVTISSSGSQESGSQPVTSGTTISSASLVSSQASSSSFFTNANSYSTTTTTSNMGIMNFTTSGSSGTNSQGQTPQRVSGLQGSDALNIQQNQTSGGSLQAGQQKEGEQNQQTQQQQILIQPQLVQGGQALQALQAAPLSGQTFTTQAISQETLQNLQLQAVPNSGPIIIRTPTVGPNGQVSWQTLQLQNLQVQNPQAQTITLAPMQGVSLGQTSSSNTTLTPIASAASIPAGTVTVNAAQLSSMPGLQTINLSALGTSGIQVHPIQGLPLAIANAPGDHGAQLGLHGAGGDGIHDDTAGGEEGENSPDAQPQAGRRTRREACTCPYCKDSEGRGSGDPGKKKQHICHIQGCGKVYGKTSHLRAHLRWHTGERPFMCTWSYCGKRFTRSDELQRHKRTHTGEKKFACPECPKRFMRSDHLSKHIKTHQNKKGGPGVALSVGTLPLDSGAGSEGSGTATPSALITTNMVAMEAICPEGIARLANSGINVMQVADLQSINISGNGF

Test [7] addresses Signal transducer and activator of transcription 3 (Homo sapiens) (UniProt P40763). Nature of the test: ATG_STAT3_CIS: Attagene CIS-FACTORIAL HepG2 Assay for human Signal Transducer and Activator of Transcription 3 (STAT3) (AID 2282963). The note with it: HepG2, Attagene cis-factorial STAT3 reporter transcription; actives raise or lower the signal. Summed up:
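Uses human liver HepG2 transiently carrying cis-regulated reporter transcription units. Following 24 h dosing, reporter mRNA induction was detected by RT-PCR and capillary electrophoresis, analysed bidirectionally versus DMSO.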

A short description of test [8]: ATG_TCF_b_cat_CIS: Attagene CIS-FACTORIAL HepG2 Assay for human T-Cell-Factor with beta-catenin (TCF/b-cat) (AID 2282965). The note with it: HepG2 TCF/beta-catenin cis-reporter transcription, actives raise or lower the signal. The essentials: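 In this cis-format system, transfected HepG2 cells report endogenous transcription factor activity. Readout after 24 h exposure is reporter transcript abundance from RT-PCR and capillary electrophoresis, analysed for gain or loss of signal versus DMSO.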

Test [9] can be described thus: ATG_TAL_CIS: Attagene CIS-FACTORIAL HepG2 Assay for human TAL Basal Promoter (AID 2282966).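 Also: background control endpoint measuring basal TAL promoter reporter mRNA not a specific factor.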 As to conditions: HepG2 Attagene cis-factorial TAL promoter reporter; actives raise or lower the signal. Summed up:
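Transiently transfected HepG2 (cis-regulated reporter units), 24 h treatment, mRNA read by fluorescent CE after RT-PCR; bidirectional fit, DMSO baseline.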

Test [10] is described as follows: ATG_TGFb_CIS: Attagene CIS-FACTORIAL HepG2 Assay for human Transforming Growth Factor (TGF) (AID 2282967). The note with it: HepG2 Attagene CIS TGFb reporter, mRNA transcription; actives raise or lower the signal. The essentials: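 Endogenous TGFB1-linked transcription factor activity read as reporter mRNA via RT-PCR and capillary electrophoresis, 24 h after dosing transiently transfected HepG2 cells. Gain or loss of signal fitted relative to DMSO.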

The target in test [11] is Steroid hormone receptor ERR1 (Homo sapiens) (UniProt P11474). Nature of the test: ATG_ERRa_TRANS: Attagene TRANS-FACTORIAL HepG2 Assay for human Estrogen-Related Receptor alpha (ERRa) (AID 2282971; active = hit-call score of the fitted dose curve at least 0.9, where 1 is the maximum). As to conditions: HepG2 Attagene TRANS reporter, ERRa transactivation. Summed up: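 HepG2 cells transiently transfected with multiplexed GAL4-UAS reporter units reading chimeric ERRa-Gal4 activity; 24 h compound exposure. Reporter mRNA measured by RT-PCR, 6-FAM labelling, HpaI digest and capillary electrophoresis; gain of signal fitted versus DMSO baseline.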
Steroid hormone receptor ERR1 (Homo sapiens), sequence (P11474 whole entry, looked up, the tested form may be a part): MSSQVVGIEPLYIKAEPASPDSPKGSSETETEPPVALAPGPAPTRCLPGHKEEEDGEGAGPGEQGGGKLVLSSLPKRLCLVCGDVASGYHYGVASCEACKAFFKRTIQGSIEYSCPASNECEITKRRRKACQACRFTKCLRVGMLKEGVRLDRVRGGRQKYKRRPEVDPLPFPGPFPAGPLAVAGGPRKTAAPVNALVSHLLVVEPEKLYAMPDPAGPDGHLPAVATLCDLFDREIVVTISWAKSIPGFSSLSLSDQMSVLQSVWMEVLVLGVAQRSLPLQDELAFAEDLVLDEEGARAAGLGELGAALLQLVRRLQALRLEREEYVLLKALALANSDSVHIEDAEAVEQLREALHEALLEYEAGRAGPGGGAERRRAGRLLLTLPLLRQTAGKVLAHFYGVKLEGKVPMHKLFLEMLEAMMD

For test [12], the target named is X-box-binding protein 1 (Homo sapiens) (UniProt P17861). Kind of test: ATG_Xbp1_CIS: Attagene CIS-FACTORIAL HepG2 Assay for human X-box Binding Protein 1 (XBP1) (AID 2282972). The note with it: HepG2 XBP1 cis-element reporter, Attagene multiplex; actives raise or lower the signal. Summed up:
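Changes in reporter transcript abundance, read by RT-PCR and capillary electrophoresis, reflect endogenous transcription factor activity. Transfected HepG2 cells received compound for 24 hours; DMSO defined baseline for bidirectional analysis.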

Test [13] in a line: ATG_M_19_TRANS: Attagene TRANS-FACTORIAL HepG2 Assay for M19 Transcription Factor (Internal Marker) (AID 2282974; active = hit-call score of the fitted dose curve at least 0.9, where 1 is the maximum). The note with it: HepG2 Attagene TRANS-FACTORIAL M19 internal marker reporter. The essentials: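 Gain-of-signal in reporter mRNA, relative to DMSO, was scored from capillary electrophoresis fluorescence. HepG2 cells carried transiently transfected multiple reporter transcription units and were incubated with test chemicals for 24 h.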

A short description of test [14]: ATG_GAL4_TRANS: Attagene TRANS-FACTORIAL HepG2 Assay for GAL4 (Internal Marker) (AID 2282976; active = hit-call score of the fitted dose curve at least 0.9, where 1 is the maximum). The note with it: HepG2 Attagene TRANS GAL4 internal marker reporter. Summed up: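 HepG2 cells transiently transfected with multiplexed GAL4-UAS reporter constructs were dosed for 24 h. Reporter mRNA was measured by RT-PCR, 6-FAM primer extension, HpaI digestion and capillary electrophoresis, and gain of signal was fitted relative to DMSO.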

Test [15] addresses Estrogen-related receptor gamma (Homo sapiens) (UniProt P62508). Nature of the test: ATG_ERRg_TRANS: Attagene TRANS-FACTORIAL HepG2 Assay for human Estrogen-Related Receptor gamma (ERRg) (AID 2282977; active = hit-call score of the fitted dose curve at least 0.9, where 1 is the maximum;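 also: hits increase reporter signal over DMSO so potencies reflect activators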). The note with it: HepG2 Attagene TRANS reporter, ERRg transactivation. The essentials: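 Readout: fluorescent reporter-mRNA fragments resolved by capillary electrophoresis after RT-PCR and HpaI cut. Cells: transiently transfected HepG2 carrying GAL4-UAS reporters driven by exogenous NR-Gal4 chimeras, dosed 24 h. Activity fitted upward relative to DMSO baseline.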

A short description of test [16]: ATG_TA_CIS: Attagene CIS-FACTORIAL HepG2 Assay for human TA Basal Promoter (AID 2282964). The note with it: HepG2 Attagene CIS-factorial TA basal promoter reporter; actives raise or lower the signal. The essentials:
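Background-control readout: TA basal promoter reporter mRNA, fitted in both directions relative to DMSO. Measured by RT-PCR and capillary electrophoresis 24 hours after treating HepG2 human liver cells transiently carrying multiplexed cis-regulated reporter constructs.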

Test [17] in a line: ATG_VDRE_CIS: Attagene CIS-FACTORIAL HepG2 Assay for human Vitamin D Receptor Element (VDRE) (AID 2282968). As to conditions: HepG2 VDRE cis-reporter transcription, actives raise or lower the signal. Summed up: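 Transfected HepG2 reporter cells, chemical treatment 24 h. RNA isolated, cDNA amplified with reporter-specific primers, products analysed by capillary electrophoresis. Endpoint fitted in both directions versus DMSO.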

Test [18] is described as follows: ATG_SREBP_CIS: Attagene CIS-FACTORIAL HepG2 Assay for human Sterol Regulatory Element Binding (SREBP) (AID 2282962). The note with it: HepG2 Attagene cis-factorial SREBP reporter, mRNA; actives raise or lower the signal. The essentials:
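In this cis-format assay, HepG2 liver cells express reporters controlled by promoter elements responsive to native transcription factors. Exposure lasts 24 h; reporter mRNA fluorescence from capillary electrophoresis gives the signal, fitted bidirectionally against DMSO.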

For test [19], the target named is Nuclear receptor subfamily 1 group I member 3 (Homo sapiens) (UniProt Q14994). Kind of test: ATG_CAR_TRANS: Attagene TRANS-FACTORIAL HepG2 Assay for human Constitutive Androstane Receptor (CAR) (AID 2282969; active = hit-call score of the fitted dose curve at least 0.9, where 1 is the maximum;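 also: activators raise reporter mRNA above DMSO so AC50 marks induction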). The note with it: HepG2 Attagene TRANS-FACTORIAL CAR reporter. Summed up:
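Steps: transient transfection of HepG2 with multiple GAL4-UAS reporter units; 24 h compound incubation; RNA isolation, RT-PCR, 6-FAM primer extension, HpaI digest; capillary electrophoresis. Gain-of-signal relative to DMSO negative control.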

In test [20] the target is Estrogen receptor (Homo sapiens) (UniProt P03372). Kind of test: ATG_ERa_TRANS: Attagene TRANS-FACTORIAL HepG2 Assay for human Estrogen Receptor alpha (ERa) (AID 2282970; active = hit-call score of the fitted dose curve at least 0.9, where 1 is the maximum). The note with it: HepG2 Attagene TRANS ERa GAL4 reporter, mRNA. The essentials: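 One of 30 multiplexed endpoints from a HepG2 TRANS system, this one reports ERa-Gal4-driven reporter mRNA. Transcripts were quantified 24 hours post-dosing by fluorescent RT-PCR and capillary electrophoresis, with activity scored as induction over DMSO.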
Estrogen receptor (Homo sapiens), sequence (P03372 whole entry, looked up, the tested form may be a part): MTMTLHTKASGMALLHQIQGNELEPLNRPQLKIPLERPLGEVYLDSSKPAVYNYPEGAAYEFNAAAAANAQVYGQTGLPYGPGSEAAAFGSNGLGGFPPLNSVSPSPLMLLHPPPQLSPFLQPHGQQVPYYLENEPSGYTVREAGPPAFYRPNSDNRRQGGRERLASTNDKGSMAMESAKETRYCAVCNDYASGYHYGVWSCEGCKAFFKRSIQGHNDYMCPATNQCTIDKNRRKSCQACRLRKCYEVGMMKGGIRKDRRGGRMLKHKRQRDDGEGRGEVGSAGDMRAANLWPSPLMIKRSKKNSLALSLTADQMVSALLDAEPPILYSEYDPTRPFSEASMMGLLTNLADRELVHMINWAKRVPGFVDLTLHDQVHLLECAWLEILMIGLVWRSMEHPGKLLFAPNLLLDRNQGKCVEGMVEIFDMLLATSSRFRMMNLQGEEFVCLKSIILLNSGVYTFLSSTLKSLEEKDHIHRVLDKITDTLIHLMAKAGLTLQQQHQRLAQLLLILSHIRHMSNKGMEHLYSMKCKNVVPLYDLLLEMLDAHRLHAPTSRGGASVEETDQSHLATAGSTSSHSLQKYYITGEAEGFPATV

Paired box protein Pax-6 (Homo sapiens), sequence (P26367 whole entry, looked up): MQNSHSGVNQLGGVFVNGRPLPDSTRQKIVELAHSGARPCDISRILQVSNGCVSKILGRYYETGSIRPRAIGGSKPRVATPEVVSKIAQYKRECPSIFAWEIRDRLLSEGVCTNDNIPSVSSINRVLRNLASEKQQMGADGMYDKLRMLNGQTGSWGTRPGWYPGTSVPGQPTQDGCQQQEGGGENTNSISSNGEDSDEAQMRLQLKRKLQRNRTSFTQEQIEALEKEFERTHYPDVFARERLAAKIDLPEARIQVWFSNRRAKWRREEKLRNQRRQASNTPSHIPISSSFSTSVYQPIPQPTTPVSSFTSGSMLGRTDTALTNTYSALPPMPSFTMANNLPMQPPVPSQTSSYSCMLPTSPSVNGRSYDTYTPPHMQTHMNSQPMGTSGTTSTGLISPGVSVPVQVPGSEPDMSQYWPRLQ
X-box-binding protein 1 (Homo sapiens), sequence (P17861 whole entry, looked up): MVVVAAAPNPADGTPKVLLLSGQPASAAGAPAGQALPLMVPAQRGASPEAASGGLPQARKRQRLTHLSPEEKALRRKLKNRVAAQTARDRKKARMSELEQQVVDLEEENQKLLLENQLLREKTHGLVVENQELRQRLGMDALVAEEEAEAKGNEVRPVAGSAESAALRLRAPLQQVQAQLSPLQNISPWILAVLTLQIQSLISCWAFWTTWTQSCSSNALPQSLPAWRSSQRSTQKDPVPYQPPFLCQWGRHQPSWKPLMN
Signal transducer and activator of transcription 3 (Homo sapiens), sequence (P40763 whole entry, looked up): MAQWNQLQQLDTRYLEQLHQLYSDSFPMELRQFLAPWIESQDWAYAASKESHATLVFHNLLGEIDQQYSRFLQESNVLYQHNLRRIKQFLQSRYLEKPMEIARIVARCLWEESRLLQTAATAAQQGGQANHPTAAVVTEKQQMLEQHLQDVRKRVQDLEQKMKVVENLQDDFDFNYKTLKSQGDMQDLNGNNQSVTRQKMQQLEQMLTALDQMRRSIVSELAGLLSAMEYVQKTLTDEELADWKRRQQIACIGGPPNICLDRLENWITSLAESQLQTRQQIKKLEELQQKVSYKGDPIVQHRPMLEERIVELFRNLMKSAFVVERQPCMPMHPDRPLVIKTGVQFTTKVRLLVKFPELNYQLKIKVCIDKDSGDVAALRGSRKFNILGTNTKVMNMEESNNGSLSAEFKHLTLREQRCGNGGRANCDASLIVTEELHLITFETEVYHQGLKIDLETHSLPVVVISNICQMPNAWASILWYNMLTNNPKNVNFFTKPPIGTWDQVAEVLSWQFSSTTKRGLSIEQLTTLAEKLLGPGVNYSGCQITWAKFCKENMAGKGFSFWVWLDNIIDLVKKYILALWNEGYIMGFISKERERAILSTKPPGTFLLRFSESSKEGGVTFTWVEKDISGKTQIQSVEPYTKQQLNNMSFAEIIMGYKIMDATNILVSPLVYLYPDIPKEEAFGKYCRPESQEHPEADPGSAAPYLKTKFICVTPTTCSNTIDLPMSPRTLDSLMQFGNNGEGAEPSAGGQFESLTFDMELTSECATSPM
Estrogen-related receptor gamma (Homo sapiens), sequence (P62508 whole entry, looked up, the tested form may be a part): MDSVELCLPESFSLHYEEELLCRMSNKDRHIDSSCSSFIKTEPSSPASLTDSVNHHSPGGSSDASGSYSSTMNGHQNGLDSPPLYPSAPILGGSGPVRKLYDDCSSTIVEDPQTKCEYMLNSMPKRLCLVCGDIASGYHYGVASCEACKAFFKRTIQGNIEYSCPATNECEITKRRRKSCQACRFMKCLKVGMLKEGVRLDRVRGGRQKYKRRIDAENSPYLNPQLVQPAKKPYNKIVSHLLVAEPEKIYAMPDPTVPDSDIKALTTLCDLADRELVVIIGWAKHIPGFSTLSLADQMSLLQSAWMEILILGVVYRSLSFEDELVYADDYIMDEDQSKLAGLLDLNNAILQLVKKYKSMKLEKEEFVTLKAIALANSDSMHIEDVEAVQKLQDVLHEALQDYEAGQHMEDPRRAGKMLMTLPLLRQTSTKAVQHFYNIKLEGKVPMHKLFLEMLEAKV
Nuclear receptor subfamily 1 group I member 3 (Homo sapiens), sequence (Q14994 whole entry, looked up, the tested form may be a part): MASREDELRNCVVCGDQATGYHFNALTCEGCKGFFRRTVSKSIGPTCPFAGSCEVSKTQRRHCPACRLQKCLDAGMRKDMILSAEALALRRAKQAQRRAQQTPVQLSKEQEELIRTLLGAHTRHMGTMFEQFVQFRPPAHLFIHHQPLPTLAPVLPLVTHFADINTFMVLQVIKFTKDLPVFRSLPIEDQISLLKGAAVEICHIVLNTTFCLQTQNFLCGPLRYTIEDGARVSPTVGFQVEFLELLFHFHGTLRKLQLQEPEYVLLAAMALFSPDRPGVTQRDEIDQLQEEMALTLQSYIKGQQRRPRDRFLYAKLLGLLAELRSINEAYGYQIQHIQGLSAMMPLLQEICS

As for `CCCCCC/C=C/C=O`, the result in test [1], in [4], in [5], in [6], in test [7] and in test [8] was inactive. For the same molecule, the outcome in test [9], in test [10], in [11], in test [12], in test [13] and in [14] was inactive. The call in test [15] was inactive. Moreover, the AC50 was 37.8 µM (active) in test [2] and 15 µM (active) in test [3].
With `O=S(=O)(O)CC(O)CCl` (stereo not drawn), the molecule was called inactive in test [1], in [2], in test [3], in test [4], in [5] and in test [6]. In addition, the result in test [7], in test [16], in [8], in test [9], in [10] and in test [17] was inactive. The result in test [12] and in test [14] was inactive.
As for `C=C[Si](OC(C)=O)(OC(C)=O)OC(C)=O`, the call in [1], in test [3], in test [4], in test [5], in test [6] and in test [18] was inactive. Moreover, the outcome in test [8], in test [9], in [10], in test [19], in test [12] and in test [13] was inactive. In test [14], the call was inactive. In addition, the AC50 in test [2] is 3.6 µM (active).
For the molecule `C=C(C)C(=O)OCCOc1ccccc1`, the outcome in [1], in test [3], in test [4], in [5], in [18] and in test [7] was inactive. The molecule was classed as inactive in test [16], in [8], in test [10], in test [17], in [20] and in test [12]. Further, the result in test [14] and in test [15] was inactive. In test [2], the AC50 was 68.5 µM (active).
In the case of `CCC(C)OC(=O)c1ccc(O)cc1` (stereo not drawn), the outcome in test [1], in test [4], in [5], in test [6], in test [7] and in test [16] was inactive. Moreover, the result in [8], in test [10], in [19], in test [11], in [12] and in [15] was inactive. In addition, the AC50 in [2] is 27.8 µM (active); in test [3], 100 µM (active); in test [20], 0.75 µM (active).

The record behind these values is PubChem BioAssay (EPA / NIEHS).
